Records with an inconclusive call do not appear. Calls of active or inactive are those of the source. The call rests on the fitted dose curve; in most records, active means well fitted inhibition curve with a large enough effect; inconclusive means small, poorly fitted or top-dose-only effect; inactive means flat fitted curve, though single readings scatter.
Experiments:
[1] = qHTS profiling for inhibitors of Plasmodium falciparum proliferation (AID 504749); further: nearly all actives have a fitted effect of over 60% in size;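 on activity, negative = inhibition: 0% = DMSO vehicle and full inhibition = artemisinin control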; details: P. falciparum in erythrocytes, SYBR Green DNA, 72 h
Method in brief: (§1)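 Parasite proliferation within erythrocytes, 72 h exposure. Endpoint: SYBR Green I fluorescence after overnight lysis at room temperature. Controls: 0.29 uM artemisinin, DMSO.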

3D7 = experiment: as above; details: P. falciparum in erythrocytes, SYBR Green DNA, 72 h; series mostly up to 28.7 µM
Method in brief: as §1

AA1029 = experiment: as above; details: P. falciparum in erythrocytes, SYBR Green DNA, 72 h; series mostly up to 28.7 µM
Method in brief: as §1

AS120 = experiment: as above; details: P. falciparum in erythrocytes, SYBR Green DNA, 72 h; series mostly up to 28.7 µM
Method in brief: as §1

ATS189 = experiment: as above; details: P. falciparum in erythrocytes, SYBR Green DNA, 72 h; series mostly up to 28.7 µM
Method in brief: as §1

ATS95 = experiment: as above; details: P. falciparum in erythrocytes, SYBR Green DNA, 72 h; series mostly up to 28.7 µM
Method in brief: as §1

C2A = experiment: as above; details: P. falciparum in erythrocytes, SYBR Green DNA, 72 h; series mostly up to 28.7 µM
Method in brief: as §1

CP185 = experiment: as above; details: P. falciparum in erythrocytes, SYBR Green DNA, 72 h; series mostly up to 28.7 µM
Method in brief: as §1

CP191 = experiment: as above; details: P. falciparum in erythrocytes, SYBR Green DNA, 72 h; series mostly up to 28.7 µM
Method in brief: as §1

CP192 = experiment: as above; details: P. falciparum in erythrocytes, SYBR Green DNA, 72 h; series mostly up to 28.7 µM
Method in brief: as §1

CP194 = experiment: as above; details: P. falciparum in erythrocytes, SYBR Green DNA, 72 h; series mostly up to 28.7 µM
Method in brief: as §1

CP201 = experiment: as above; details: P. falciparum in erythrocytes, SYBR Green DNA, 72 h; series mostly up to 28.7 µM
Method in brief: as §1

CP211 = experiment: as above; details: P. falciparum in erythrocytes, SYBR Green DNA, 72 h; series mostly up to 28.7 µM
Method in brief: as §1

CP215 = experiment: as above; details: P. falciparum in erythrocytes, SYBR Green DNA, 72 h; series mostly up to 28.7 µM
Method in brief: as §1

CP217 = experiment: as above; details: P. falciparum in erythrocytes, SYBR Green DNA, 72 h; series mostly up to 28.7 µM
Method in brief: as §1

CP237 = experiment: as above; details: P. falciparum in erythrocytes, SYBR Green DNA, 72 h; series mostly up to 28.7 µM
Method in brief: as §1

7G8 = experiment: as above; details: P. falciparum in erythrocytes, SYBR Green DNA, 72 h; series mostly up to 28.7 µM
Method in brief: as §1

CP203 = experiment: as above; details: P. falciparum in erythrocytes, SYBR Green DNA, 72 h; series mostly up to 28.7 µM
Method in brief: as §1

[2] = at 28.7 µM (top of the series), parasite line A
[3] = at 28.7 µM (top of the series), parasite line B
Potency means the concentration at half of the fitted maximal effect.

CC(C)(C)OC(=O)c1ncn2c1[C@@H]1CCCN1C(=O)c1c(Br)cccc1-2
inactive: activity, negative = inhibition [1, 2] 0.318% | activity, negative = inhibition [1, 3] 11.2% | Potency (3D7) | Potency (AA1029) | Potency (AS120) | Potency (ATS189) | Potency (ATS95) | Potency (C2A) | Potency (CP185) | Potency (CP191) | Potency (CP192) | Potency (CP194) | Potency (CP201) | Potency (CP211) | Potency (CP215) | Potency (CP217) | Potency (CP237)

O=C(CCCN1CCC(n2c(=O)[nH]c3ccccc32)CC1)c1ccc(F)cc1
active: Potency ([1]; parasite line A) 3.16 µM | Potency ([1]; parasite line B) 3.16 µM | Potency (3D7) 1 µM | Potency (7G8) 0.158 µM | Potency (AA1029) 3.55 µM | Potency (AS120) 2.24 µM | Potency (ATS189) 1.58 µM | Potency (ATS95) 3.16 µM | Potency (CP191) 1 µM | Potency (CP215) 4.55 µM | Potency (CP217) 3.98 µM | Potency (CP237) 1.41 µM

CCN(CC)CCOC(=O)C(C)(c1ccccc1)c1ccccc1
inactive: activity, negative = inhibition [1, 2] -27.7% | Potency (3D7) | Potency (C2A) | Potency (CP192) | Potency (CP201)
active: Potency (7G8) 5.01 µM | Potency (AA1029) 4.47 µM

CC(C)(O)C(Cl)(Cl)Cl
active: Potency ([1]; parasite line A) 11.2 µM | Potency ([1]; parasite line B) 12.6 µM | Potency (3D7) 2 µM | Potency (7G8) 0.316 µM | Potency (AA1029) 12.6 µM | Potency (AS120) 4.47 µM | Potency (ATS189) 3.16 µM | Potency (ATS95) 10 µM | Potency (CP191) 3.16 µM | Potency (CP215) 8.49 µM | Potency (CP237) 3.16 µM

C[C@]12Cc3nonc3C[C@@H]1CC[C@@H]1[C@@H]2CC[C@@]2(C)[C@H]1CC[C@]2(C)O
inactive: activity, negative = inhibition [1, 3] -29.5% | Potency (3D7) | Potency (AA1029) | Potency (AS120) | Potency (ATS189) | Potency (ATS95) | Potency (C2A) | Potency (CP185) | Potency (CP191) | Potency (CP192) | Potency (CP201) | Potency (CP211) | Potency (CP215) | Potency (CP237)

OC(c1ccccc1)(c1ccccc1)C1CCNCC1
inactive: activity, negative = inhibition ([1]; at 12.8 µM (top of the series), parasite line A) 1.93% | activity, negative = inhibition ([1]; at 12.8 µM (top of the series), parasite line B) 13.2% | Potency (3D7) | Potency (AA1029) | Potency (AS120) | Potency (ATS189) | Potency (ATS95) | Potency (C2A) | Potency (CP185) | Potency (CP191) | Potency (CP192) | Potency (CP194) | Potency (CP201) | Potency (CP211) | Potency (CP215) | Potency (CP217) | Potency (CP237)

CN1C(=O)[C@@H](NC(=O)c2cc3ccccc3[nH]2)N=C(c2ccccc2)c2ccccc21
active: Potency (7G8) 11.2 µM
inactive: Potency (CP201)

CCC1(CC)C(=O)NC(=O)NC1=O
inactive: activity, negative = inhibition [1, 2] -0.0726% | activity, negative = inhibition [1, 3] 11.2% | Potency (3D7) | Potency (AA1029) | Potency (AS120) | Potency (ATS189) | Potency (ATS95) | Potency (C2A) | Potency (CP185) | Potency (CP191) | Potency (CP192) | Potency (CP194) | Potency (CP201) | Potency (CP211) | Potency (CP215) | Potency (CP217) | Potency (CP237)

C[C@]12C=CC(=O)C=C1CC[C@@H]1[C@@H]2CC[C@@]2(C)[C@H]1CC[C@]2(C)O
inactive: activity, negative = inhibition [1, 2] 0.454% | activity, negative = inhibition [1, 3] 5.05% | Potency (3D7) | Potency (7G8) | Potency (AA1029) | Potency (AS120) | Potency (ATS189) | Potency (ATS95) | Potency (C2A) | Potency (CP185) | Potency (CP191) | Potency (CP217) | Potency (CP237)

CCC1(c2ccccc2)CCC(=O)NC1=O (stereo unspecified)
inactive: activity, negative = inhibition [1, 2] 14.1% | activity, negative = inhibition [1, 3] 13.3% | Potency (3D7) | Potency (AA1029) | Potency (AS120) | Potency (ATS189) | Potency (ATS95) | Potency (C2A) | Potency (CP185) | Potency (CP191) | Potency (CP192) | Potency (CP194) | Potency (CP201) | Potency (CP211) | Potency (CP215) | Potency (CP217) | Potency (CP237)

CN1C[C@@H](NS(=O)(=O)N(C)C)C[C@@H]2c3cccc4c3c(cn4C)C[C@H]21
inactive: activity, negative = inhibition [1, 2] -15.7% | activity, negative = inhibition [1, 3] -6.34% | Potency (3D7) | Potency (7G8) | Potency (AS120) | Potency (ATS189) | Potency (ATS95) | Potency (C2A) | Potency (CP185) | Potency (CP191) | Potency (CP194) | Potency (CP201) | Potency (CP215) | Potency (CP217)

CCCCCCCCCCCC[N+](C)(C)CCOc1ccccc1
active: Potency ([1]; parasite line A) 3.55 µM | Potency ([1]; parasite line B) 5.01 µM | Potency (3D7) 5.01 µM | Potency (7G8) 3.98 µM | Potency (AA1029) 5.01 µM | Potency (AS120) 5.01 µM | Potency (ATS189) 8.91 µM | Potency (C2A) 7.08 µM | Potency (CP185) 7.94 µM | Potency (CP191) 4.47 µM | Potency (CP192) 9.53 µM | Potency (CP194) 15.1 µM | Potency (CP201) 10.7 µM | Potency (CP211) 8.49 µM | Potency (CP215) 12 µM | Potency (CP217) 6.31 µM | Potency (CP237) 5.01 µM

Oc1ccc2[nH]cc(CCCCN3CC=C(c4ccccc4)CC3)c2c1
active: Potency (7G8) 3.98 µM | Potency (CP237) 5.62 µM

COP(=O)(OC)C(O)C(Cl)(Cl)Cl (stereo unspecified)
inactive: activity, negative = inhibition [1, 3] 2.48% | Potency (3D7) | Potency (7G8) | Potency (AA1029) | Potency (ATS189) | Potency (ATS95) | Potency (C2A) | Potency (CP185) | Potency (CP191) | Potency (CP192) | Potency (CP194) | Potency (CP201) | Potency (CP203) | Potency (CP211) | Potency (CP215) | Potency (CP217) | Potency (CP237)

C#C[C@]1(O)CC[C@H]2[C@@H]3CCC4=CC(=O)CCC4=C3C=C[C@@]21CC
inactive: Potency (CP192) | Potency (CP211)
active: Potency ([1]; parasite line B) 6.31 µM | Potency (3D7) 7.94 µM | Potency (7G8) 11.2 µM | Potency (ATS95) 10 µM | Potency (CP191) 3.16 µM | Potency (CP237) 0.178 µM

O=C(NC(=O)c1c(F)cccc1F)Nc1cc(Cl)c(OC(F)(F)C(F)C(F)(F)F)cc1Cl (stereo unspecified)
inactive: Potency (CP192) | Potency (CP194) | Potency (CP201) | Potency (CP211) | Potency (CP215)
active: Potency (AS120) 8.91 µM

OC(O)C(Cl)(Cl)Cl
inactive: activity, negative = inhibition [1, 2] 9.58% | activity, negative = inhibition [1, 3] 19.3% | Potency (3D7) | Potency (AA1029) | Potency (AS120) | Potency (ATS189) | Potency (ATS95) | Potency (C2A) | Potency (CP185) | Potency (CP192) | Potency (CP194) | Potency (CP201) | Potency (CP203) | Potency (CP211) | Potency (CP215) | Potency (CP217) | Potency (CP237)

Nc1ccc(N)cc1
active: Potency (3D7) 8.91 µM
inactive: Potency (CP192) | Potency (CP237)

Reference: PubChem BioAssay (NCATS)
